Measured values published in PubChem BioAssay (EPA / NIEHS).
Inconclusive results are not listed. Calls of active or inactive are those of the source. The calls were made as follows: active = hit-call score of the fitted dose curve at least 0.9, where 1 is the maximum; inconclusive = response in the unintended direction; inactive = score below 0.9.

What follows are compounds tested on Glyceraldehyde-3-phosphate dehydrogenase (Homo sapiens) (UniProt P04406) (assay: CLD_GAPDH_24hr: CellzDirect (CLD) Gene Expression Assay for Baseline Control (Glyceraldehyde 3-phosphate dehydrogenase) at 24 hours (AID 2283692)).
Sequence of Glyceraldehyde-3-phosphate dehydrogenase (Homo sapiens) (P04406 whole entry, looked up): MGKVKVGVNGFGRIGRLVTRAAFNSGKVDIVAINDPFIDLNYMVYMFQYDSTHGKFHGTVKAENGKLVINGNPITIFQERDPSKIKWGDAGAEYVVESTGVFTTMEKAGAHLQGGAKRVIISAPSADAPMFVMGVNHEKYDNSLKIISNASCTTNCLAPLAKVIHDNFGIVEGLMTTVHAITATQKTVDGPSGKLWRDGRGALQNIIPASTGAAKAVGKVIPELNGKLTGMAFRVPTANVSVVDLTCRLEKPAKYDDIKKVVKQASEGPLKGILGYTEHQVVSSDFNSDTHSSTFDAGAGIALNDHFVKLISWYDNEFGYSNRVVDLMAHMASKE
Method: CLD_24hr is a cell-based, multiplexed-readout assay that uses hepatocyte, a human liver primary cell, with measurements taken at 24 hours after chemical dosing in a 96-well plate.CLD_GAPDH_24hr is one of 16 assay component(s) measured or calculated from the CLD_24hr assay. It is designed to make measurements of mRNA induction, a form of inducible reporter, as detected with chemiluminescence signals by Quantitative Nuclease Protection Assay (qNPA) technology.Data from the assay component CLD_GAPDH_24hr was analyzed at the endpoint, CLD_GAPDH_24hr, in the positive analysis fitting direction relative to DMSO as the negative control and baseline of activity. Using a type of inducible reporter, gain-of-signal activity can be used to understand changes in the reporter gene as they relate to the gene GAPDH. Furthermore, this assay endpoint can be referred to as a secondary readout, because this assay has produced multiple assay endpoints where this one serves a background control function. To generalize the intended target to other relatable targets, this assay endpoint is annotated to the background measurement intended target family, where subfamily is baseline control.
Human hepatocyte cultures were treated daily for two consecutive days with fresh dosing solutions containing appropriate concentrations of the 320 ToxCast chemicals (chemical identities were blinded to CellzDirect and other ToxCast collaborators), vehicle control (0.2% DMSO), and positive control inducers as summarized in Table 1. Due to the large number of treatment groups and chemicals examined, the ToxCast chemicals were divided into two groups (spanning two independent cultures of hepatocytes from separate donor preparations (Hu778: ToxCast plates 1 and 2; Hu776: ToxCast plates 3 and 4). Each preparation of human hepatocyte cultures was treated with respective vehicle control, medium only control, set of six positive controls/reference chemicals for the five hepatic receptor pathways, and a subset of eight of the ToxCast chemicals (indoxacarb, pyrithiobac-sodium, norflurazon, cyhalofop-butyl, methomyl, thiram, acetochlor, and propiconazole). These replicate data, coupled with internal replicates designed within the blinded ToxCast chemical library, provided additional data to evaluate interindividual differences between hepatocyte preparations and their potential impact on chemical profiles.Cell morphology and integrity were evaluated using phase-contrast microscopy as an indicator of hepatocyte cell health (Tyson & Green, 1987). Cultures for each treatment group (i.e., media, vehicle [0.2% DMSO], positive control inducers [multiple concentrations], and the ToxCast chemicals [multiple concentrations]) were observed and cell morphology was assessed relative to vehicle control cultures at each harvest time point (0, 6, 24, or 48 h). […] Images were evaluated at the conclusion of the study to assess changes in cell integrity and account for the effects of chemical exposure on uncharacteristic changes in concentration-dependent gene expression profiles. The results from these determinations of apparent cytotoxicity were annotated (yes/no) alongside the corresponding qNPA data for reference.At the conclusion of each treatment period, hepatocyte cultures (96-well) were washed with 1 volume of HBSS, lysed by addition of 25 ul ArrayPlate lysis buffer (HTG, Tucson, AZ), and 70 ul/well of Denaturation Oil, denatured by incubation at 95C for 10 min, and frozen at approximately -70C until analysis by nuclease protection assay (qNPA) (Roberts et al., 2007). For qNPA analysis, cell lysates were thawed at 50C for approximately 30 min, qNPA probes were added, and samples were incubated at 95C for 10 min to begin the detection process by denaturing the target RNA, dissociating the duplexes and secondary structure hybridization. At the conclusion of the hybridization period, S1 nuclease reagent was added to each sample to digest all nonprotected nucleotides at 50C for 60-90 min. […]

| SMILES | outcome |
| --- | --- |
| N#Cc1cc(Br)c(O)c(Br)c1 | inactive |
| CC(C)C1(C)N=C(c2nc3ccccc3cc2C(=O)O)NC1=O (stereo not drawn) | inactive |
| N#CC(CCc1ccc(Cl)cc1)(Cn1cncn1)c1ccccc1 (stereo not drawn) | inactive |
| COP(N)(=O)SC (stereo not drawn) | inactive |
| COc1nc(C)nc(NC(=O)NS(=O)(=O)c2ccccc2CCC(F)(F)F)n1 | inactive |
| CCCCC(CC)COC(=O)c1ccccc1C(=O)OCC(CC)CCCC (stereo not drawn) | inactive |
| CNC(=S)S | inactive |
| COC(=O)C=C(C)OP(=O)(OC)OC | inactive |
| CCCCOC(=O)c1ccccc1C(=O)OCCCC | inactive |
| CCCCNC(=O)n1c(NC(=O)OC)nc2ccccc21 | inactive |
| Oc1ccccc1-c1ccccc1 | inactive |
| CCCCNC(=O)OCC#CI | inactive |
| CCON=C(CC)C1=C(O)CC(c2c(C)cc(C)cc2C)CC1=O (stereo not drawn) | inactive |
| COC(=O)C(C)Oc1ccc(Oc2ccc(Cl)cc2Cl)cc1 (stereo not drawn) | inactive |
| COP(=S)(OC)Oc1nc(Cl)c(Cl)cc1Cl | inactive |
| CC(Oc1ccc(Cl)cc1Cl)C(=O)O (stereo not drawn) | inactive |
| Cc1ccc(-c2c(Cl)nc(C#N)n2S(=O)(=O)N(C)C)cc1 | inactive |
| CN(C)C(=S)SSC(=S)N(C)C | inactive |
| COC(=O)c1ccccc1C(=O)OC | inactive |
| COc1nc(C)nc(NC(=O)NS(=O)(=O)c2ccccc2Cl)n1 | inactive |
| O=C(O)COc1nc(Cl)c(Cl)cc1Cl | inactive |
| C=CCC1=C(C)C(OC(=O)C2C(C=C(C)C)C2(C)C)CC1=O (stereo not drawn) | inactive |
| C=CC1(C)OC(=O)N(c2cc(Cl)cc(Cl)c2)C1=O (stereo not drawn) | inactive |
